POLI inh: DNA polymerase iota (human) inhibition; Pol iota fluorescent replication assay, 10 min; Potency, µM (doses to about 115 µM), for the others: at the top dose activity, negative = inhibition, actives largely listed as inhibitors; 390,000 compounds, 1% hits; AID 588590
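Pol iota at 10 nM preincubated 15 min with compounds at room temperature; reaction started with fluorescent substrate, 50 nM final. Fluorescence read kinetically at 0 and 10 min; buffer-only wells as negative control.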
POLB inh: inhibitors of human DNA polymerase beta. P06746. Pol beta primer extension/strand displacement, fluorescence kinetic. Potency, µM (titrated, usually from 114 µM), for the others: top-dose activity change, negative = inhibition, most hits filed as inhibitors. 340,000 compounds, 1.3% hits. AID 485314; also: % is scaled to controls: 0 for no effect and ±100 for the full control effect
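Enzyme-only controls used 10 nM Pol beta; buffer lacking enzyme served as negative control. Compound preincubated 15 min, then 50 nM substrate added; 0 and 10 min reads at room temperature.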
WRN inhibitor: blocks human WRN helicase | 360,000 compounds, 0.46% hits | Potency, µM (doses to about 114 µM), for inactives: top-dose activity change, negative = inhibition, usual class: inhibitors | Q14191 | WRN helicase unwinding, fluorescent forked duplex, kinetic; also: % is scaled to controls: 0 for no effect and ±100 for the full control effect; nearly all actives have a fitted effect of over 55% in size
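Kinetic red-fluorescence monitoring (525/598 nm) tracks WRN helicase activity after 100 nM fluorophore-quencher forked duplex and 2 mM ATP are added to 20 nM enzyme pretreated 15 min at room temperature with compound.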
Pol kappa inh-1: DNA polymerase kappa (human) inhibition | Q9UBT6 | purified Pol kappa, fluorescent DNA synthesis assay, 10 min | Potency, µM (highest dose often 107 µM), without a hit: at the top dose activity, negative = inhibition, usual class: inhibitors | 400,000 compounds, 0.53% hits | AID 588579; also: % is scaled to controls: 0 for no effect and ±100 for the full control effect
Target sequence (Q9UBT6 whole entry, looked up): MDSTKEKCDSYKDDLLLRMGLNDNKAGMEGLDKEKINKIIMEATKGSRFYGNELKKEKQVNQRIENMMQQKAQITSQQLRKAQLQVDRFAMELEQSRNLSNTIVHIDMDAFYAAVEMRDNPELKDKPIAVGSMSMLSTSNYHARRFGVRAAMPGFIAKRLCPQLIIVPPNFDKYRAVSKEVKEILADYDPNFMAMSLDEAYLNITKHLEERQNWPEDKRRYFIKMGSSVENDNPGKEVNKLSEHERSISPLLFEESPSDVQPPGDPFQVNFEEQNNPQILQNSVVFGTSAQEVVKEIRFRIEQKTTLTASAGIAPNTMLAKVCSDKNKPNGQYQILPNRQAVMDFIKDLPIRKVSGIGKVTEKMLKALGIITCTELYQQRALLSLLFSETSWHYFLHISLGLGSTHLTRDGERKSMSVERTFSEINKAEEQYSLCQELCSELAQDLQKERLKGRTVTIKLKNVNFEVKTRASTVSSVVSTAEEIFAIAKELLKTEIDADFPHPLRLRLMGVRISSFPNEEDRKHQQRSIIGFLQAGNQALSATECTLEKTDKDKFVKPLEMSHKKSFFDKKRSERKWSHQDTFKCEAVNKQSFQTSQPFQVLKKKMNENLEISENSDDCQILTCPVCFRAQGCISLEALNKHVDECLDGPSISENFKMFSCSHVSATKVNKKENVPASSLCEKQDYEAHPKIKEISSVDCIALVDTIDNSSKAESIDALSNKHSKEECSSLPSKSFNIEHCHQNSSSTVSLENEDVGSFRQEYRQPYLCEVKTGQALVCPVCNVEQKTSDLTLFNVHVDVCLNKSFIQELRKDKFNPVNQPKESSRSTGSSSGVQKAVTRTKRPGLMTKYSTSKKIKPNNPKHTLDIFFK
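First, compounds were pin-transferred onto 10 nM Pol kappa. After 15 min at room temperature, substrate was added to 50 nM final. Fluorescence was then measured kinetically at 0 and 10 min.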
Pol eta inh-1: blocks human DNA polymerase eta activity. recombinant Pol eta, fluorescent DNA replication assay. Potency, µM (series often up to 114 µM), without a hit: at the top dose activity change, negative = inhibition, most hits filed as inhibitors. 390,000 compounds, 1.2% hits. AID 588591; also: % is scaled to controls: 0 for no effect and ±100 for the full control effect
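Pol eta (10 nM) was preincubated with compounds for 15 min at room temperature, after which fluorescent replication substrate (50 nM final) was added to start the reaction. Fluorescence was read kinetically at 0 and 10 min.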
Pol kappa inh-2: confirmation of human DNA polymerase kappa inhibitors; purified Pol-kappa, fluorescent strand-displacement substrate; Potency, µM, actives largely listed as inhibitors; AID 720501; 920 compounds, 76% hits; shares compounds with Pol eta inh-1
Pol eta inh-2: confirmation of human DNA polymerase eta inhibitors | shares compounds with Pol eta inh-1 | Pol eta primer extension, TAMRA/BHQ fluorescence, 10 min | Potency, µM, hits mostly inhibitors | 2,600 compounds, 64% hits | AID 720502
Starred values were filed as active, the others as inactive; u = inconclusive; x = no result given; [ ] = another dose, or the depositor's remark. This is a sample that favours compounds with a hit; in the whole collection about 2.3% have one here. Calls follow the shape of the dose curve; as a rule, active = well fitted curve in the direction sought with a large enough effect; inconclusive = small, poorly fitted or top-dose-only effect, or another doubt; inactive = no such curve, though single readings can be large; an effect the other way counts as inactive or inconclusive. Potency is read from the fitted curve at half-maximal effect.

SMILES	POLI inh	POLB inh	WRN inhibitor	Pol kappa inh-1	Pol eta inh-1	Pol eta inh-2	others
O=c1[nH]c(=S)c2n[nH]nc2[nH]1	12%	x	x	-4%	x	x
CCC(=O)N1CCc2cc(Br)cc(S(=O)(=O)CCC(=O)N(C)c3cccc(C)c3)c21	7%	45µM*	x	-30%	35µM*	85*
O=c1[nH]c(/C=C\c2ccc(O)c(O)c2)nc(O)c1[N+](=O)[O-]	u	25µM*	u	u	u	76*	Pol kappa inh-2=17*
CCOC(=O)c1cccc(NC(=O)c2cccnc2)c1	13%	6%	-3%	-4%	-1%	x
N#Cc1c(NC(=O)c2ccncc2)sc2c1CCC2	u	14µM*	u	u	32µM*	76*
O=C(O)c1ccc(Nc2ncc([N+](=O)[O-])cc2[N+](=O)[O-])cc1	u	25%	-3%[11.6 µM]	-29%	32µM*	67*
Cc1cc(N(C)C)cc(C)c1/C=C/c1cc[n+](C)c2ccccc12	58%	x	x	-18%	x	x
CSC1=NSC2=NC(=O)/C(=C/c3coc4ccccc4c3=O)C(=N)N12	-13%	40µM*	35µM*	u	14µM*	x	Pol kappa inh-2=67*
CCc1ccc(CNC(=O)CN2C(=O)c3cccnc3Oc3ccc(C)cc32)cc1	7%	u	x	-11%	2%	x
CC(C)CC(NC(=O)NC(CCC(=O)O)C(=O)O)C(=O)O (centres undefined)	x	x	x	13%[60.1 µM]	x	x
COc1cc(OC)c(/C=C/c2cc[n+](C)c3ccccc23)c(OC)c1	9%	x	x	1%	x	x
N=C(N)SCc1ncccc1O	50µM*	-3%	-14%	-46%	-3%	u
Cc1nnc(SCc2nc3sc(C(=O)O)c(C)c3c(=O)[nH]2)s1	20µM*	0%	-23%	89µM*	22µM*	43*
O=C(N/N=C/c1cc(Br)c(O)c(Br)c1)c1cc2c(ccc3ccccc32)o1	u	u	35µM*	20µM*	18µM*	85*
CC(C)(C)c1ccc2c(c1)OC(C(=O)N/N=C\c1ccccn1)CO2 (centres undefined)	-13%	21%	-11%	-20%	-16%	x
COc1ccccc1CNC(=O)COC(=O)c1cc(S(=O)(=O)N2CCOCC2)ccc1Cl	-11%	x	2%	-8%	-16%	x
COc1ccc(C(=O)Oc2ccc(C(c3c(C)[nH][nH]c3=O)c3c(C)[nH][nH]c3=O)cc2OC)cc1	u	0%	x	-14%	-1%	x
O=C(/C=C/c1ccc(F)cc1)c1cc(Br)ccc1O	59%	8%	-29%	5%	-19%	x
CCCS(=O)(=O)NCCc1sc2nc(-c3ccc(Cl)cc3)nn2c1C	-4%	32%	x	-10%[60.1 µM]	-9%	x
COc1cc(/C=C/c2ccc3cccc([N+](=O)[O-])c3n2)ccc1OCC(=O)O	u	u	-20%[11.6 µM]	u	20µM*	76*	Pol kappa inh-2=u
Cc1cc(C)cc(C(=O)N/N=C/c2ccoc2)c1	u	45%	-5%	-4%	-16%	x
Cc1cc(C)c(C(=O)/C=C/c2ccco2)c(=O)[nH]1	u	14µM*	-3%[11.6 µM]	u	56µM*	85*
CC1(C)OC(C)(C)/C(=C/Nc2ccc(O)cc2)C1=O	u	u	-27%[57.1 µM]	-28%	18µM*	u	Pol kappa inh-2=u

From PubChem
